Results: PubChem BioAssay (NCATS)
Records with an inconclusive call do not appear. Where a call stands in place of a potency, no number is given. Calls of active or inactive are those of the source. Calls come from the whole dose curve.
Potency is the fitted concentration of half-maximal effect.

Assay: Cytotoxicity counterscreen for inhibitors of SARS-CoV-2 cell entry (AID 1645845); note: nearly all actives have a fitted effect of over 50% in size
Conditions: cell viability (SARS-CoV-2 entry assay cells); series mostly up to 57.1 µM
Summary of the method: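 ATP-content luminescence (ATPLite 1step, 15 min RT) read after 48 h compound exposure of Expi293F cells stably expressing human ACE2; normalized to cells-only wells and media-only wells.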
For CCN1C(=O)CNc2ncc(-c3ccc(-c4ncn[nH]4)nc3C)nc21, the Potency was 22.4 µM (active).
For CNCCN(C)Cc1cn[nH]c1-c1ccc(OC2CC(OCCC3CCOCC3)C2)cc1 (stereo not given), the Potency was “inactive”.
For O=C1CC[C@H](N2Cc3c(OCc4ccc(CN5CCOCC5)cc4)cccc3C2=O)C(=O)N1, the Potency was “inactive”.
For O=C(COCC(=O)N1CCN(C(c2ccccc2)c2ccccc2)CC1)Nc1ccc(Cl)cc1C(=O)O, the Potency was “inactive”.
For NC(=S)N/N=C/c1ncccc1N, the Potency was “inactive”.
For CC[C@H](NC(=O)[C@H](C)NC)C(=O)N1C[C@@H](O)C[C@H]1Cc1c(-c2[nH]c3cc(F)ccc3c2C[C@@H]2C[C@H](O)CN2C(=O)[C@H](CC)NC(=O)[C@H](C)NC)[nH]c2cc(F)ccc12, the Potency was “inactive”.
With COc1cc(N2CCC(N3CCN(C)CC3)CC2)ccc1Nc1ncnc(Nc2ccccc2S(=O)(=O)C(C)C)n1 the Potency was “inactive”.
In the case of COc1cc2ncnc(Nc3ccc(O)c(Br)c3)c2cc1OC, the Potency was “inactive”.
For CN(Cc1ccccc1)C(=O)c1ccc(S(=O)(=O)Nc2ccccc2)cc1, the Potency was “inactive”.
In the case of O=C(/C=C/N1C[C@H]2C[C@@H]1CN2c1ccccn1)c1ccccc1O, the Potency was “inactive”.
In the case of Cc1cc(F)c(C(=O)Nc2cccc(-c3nncn3C(C)C)n2)cc1-n1cnc(C2CC2)c1, the Potency was 31.6 µM (active).
For COc1cc(N2CCN(C)CC2)ccc1Nc1ncc2c(n1)N(C)c1ccccc1C(=O)N2, the Potency was “inactive”.
With C[C@@H]1N=C(N)NC(N(C)C)=N1 the Potency was “inactive”.
With CN(C)Cc1cccc(N=C(c2ccccc2)c2c(O)[nH]c3cc(C(N)=O)ccc23)c1 the Potency was “inactive”.
For CCC(C)CNCC(=O)N1CCc2sccc2C1c1cccc(C)n1 (stereo not given), the Potency was “inactive”.
In the case of CCC1CCCCN1C(=O)n1ncc(C(O)(c2ccccc2)c2ccccc2)n1 (stereo not given), the Potency was 11.2 µM (active).
With COc1cc(OC)cc(N(CCNC(C)C)c2ccc3ncc(-c4cnn(C)c4)nc3c2)c1 the Potency was “inactive”.
With O=C(Nc1cnccc1Cl)N1CCN(Cc2ccc3c(c2)OC(F)(F)O3)CC1 the Potency was “inactive”.
In the case of CNS(=O)(=O)Nc1nccc(Cc2c(C)c3ccc(Oc4ncccn4)cc3oc2=O)c1F, the Potency was 14.1 µM (active).
In the case of O=C(NOCCO)c1cc(CN2OCCCC2=O)c(F)c(F)c1Nc1ccc(I)cc1F, the Potency was “inactive”.
With O=C(/C=C/c1ccc(Cl)cc1)N1CCC2(CC1)CN(Cc1ccc(Cl)c(Cl)c1)C(=O)O2 the Potency was “inactive”.
In the case of CN1CCN(c2ccc(-c3cccc(CN4CCOCC4)c3)cc2NC(=O)c2c[nH]c(=O)cc2C(F)(F)F)CC1, the Potency was “inactive”.
With [2H]c1nc(C)nc([2H])c1-c1cc(NC[C@@H](C)c2cccc3c(C(=O)NC)ccnc23)ncn1 the Potency was “inactive”.
For O=C1CC(c2c[nH]c3ccc(F)cc23)C(=O)N1 (stereo not given), the Potency was “inactive”.
For Cc1ccc2cc(-c3c(C)ccc(C(=O)c4c(-c5ccccc5)n(C)n(-c5ccccc5)c4=O)c3N)ccc2n1, the Potency was “inactive”.
With C=C1C(=O)O[C@H]2C[C@H](C)C(/C=C/C(C)=O)=CC[C@H]12 the Potency was 31.6 µM (active).
In the case of Nc1cc(C(F)(F)F)c(-c2nc(N3CCOCC3)nc(N3CCOCC3)n2)cn1, the Potency was 10 µM (active).
For Cc1cc(C(=O)Nc2cc(Oc3ccc4nc(NC(=O)C5CC5)cn4n3)ccc2C)n(C)n1, the Potency was “inactive”.
In the case of C[C@@H](O)[C@@H]1NC(=O)[C@H](CCCCN)NC(=O)[C@@H](Cc2c[nH]c3ccccc23)NC(=O)[C@H](Cc2ccccc2)NC(=O)[C@@H](NC(=O)[C@H](N)Cc2ccccc2)CSSC[C@@H](C(=O)N[C@H](CO)[C@@H](C)O)NC1=O, the Potency was “inactive”.
With COC(=O)N(CC(=O)O)Cc1cccc(OCc2nc(-c3ccc(Cl)cc3)oc2C)c1 the Potency was “inactive”.
In the case of O=C(C1CC1)N1CC[C@@H](Cc2n[nH]c(=O)n2-c2ccc(-c3ccc4occc4c3)cc2)C1, the Potency was 4.47 µM (active).
For CCCc1cc(C)[nH]c(=O)c1CNC(=O)c1cc(-c2ccc(N3CCN(C(C)C)CC3)nc2)cc2c1cnn2C(C)C, the Potency was “inactive”.
In the case of Cc1[nH]c(/C=C2\C(=O)Nc3ccccc32)c(C)c1CCC(=O)O, the Potency was “inactive”.
For CCc1c(-c2ccccc2C)nc2c(C#N)c[nH]n2c1=O, the Potency was “inactive”.
For O=C(Nc1cnn2ccc(N3CCC[C@@H]3c3cc(F)ccc3F)nc12)N1CC[C@H](O)C1, the Potency was “inactive”.
For Nc1nc(F)nc2c1ncn2C1OC(COP(=O)(O)O)C(O)C1O (stereo not given), the Potency was “inactive”.
For CCn1c(=O)c(-c2ccc(-c3cncs3)cc2Cl)cc2cnc(Nc3ccc(N4CCN(C)CC4)cc3)nc21, the Potency was “inactive”.
With O=C(O)c1ccc(O)c2ncccc12 the Potency was “inactive”.
With CCN1CCN(Cc2ccc(NC(=O)c3ccc(C)c(NC(=O)c4cncc(-c5cccs5)c4)c3)cc2C(F)(F)F)CC1 the Potency was 31.6 µM (active).
For CN[C@@H](C)C(=O)N[C@H](C(=O)N1CCC[C@H]1C(=O)Nc1snnc1-c1ccccc1)C1CCCCC1, the Potency was “inactive”.
